Experimental data taken from ChEMBL document CHEMBL3433997, “St. Jude Leishmania screening dataset” (2016).

Experiments:
Type in all cases: functional
[1] = target: Solute carrier family 2, facilitated glucose transporter member 1 (Homo sapiens) (UniProt P11166); assay: ST_JUDE_LEISH: Cytotoxicity at 2uM final concentration against transgenic Leishmania Mexicana promastigotes LmGLUT1 that are glucose transport deficient and complemented with the human glucose transporter GLUT1. Activity is measured by DNA content using SYBR green in vitro
[2] = target: Hexose transporter 1 (Plasmodium falciparum) (UniProt O97467); assay: ST_JUDE_LEISH: Cytotoxicity at 2uM final concentration against transgenic Leishmania Mexicana promastigotes LmPfHT that are glucose transport deficient and complemented with the Plasmodium falciparum hexose transporter. Activity is measured by DNA content using SYBR green in vitro
[3] = target: Glucose transporter (Leishmania mexicana) (UniProt O61059); assay: ST_JUDE_LEISH: Cytotoxicity at 2uM final concentration against transgenic Leishmania Mexicana promastigotes LmGT2 that are glucose transport deficient and complemented with the L. Mexicana glucose transporter 2. Activity is measured by DNA content using SYBR green in vitro

Sequence of Solute carrier family 2, facilitated glucose transporter member 1 (Homo sapiens) (P11166 whole entry): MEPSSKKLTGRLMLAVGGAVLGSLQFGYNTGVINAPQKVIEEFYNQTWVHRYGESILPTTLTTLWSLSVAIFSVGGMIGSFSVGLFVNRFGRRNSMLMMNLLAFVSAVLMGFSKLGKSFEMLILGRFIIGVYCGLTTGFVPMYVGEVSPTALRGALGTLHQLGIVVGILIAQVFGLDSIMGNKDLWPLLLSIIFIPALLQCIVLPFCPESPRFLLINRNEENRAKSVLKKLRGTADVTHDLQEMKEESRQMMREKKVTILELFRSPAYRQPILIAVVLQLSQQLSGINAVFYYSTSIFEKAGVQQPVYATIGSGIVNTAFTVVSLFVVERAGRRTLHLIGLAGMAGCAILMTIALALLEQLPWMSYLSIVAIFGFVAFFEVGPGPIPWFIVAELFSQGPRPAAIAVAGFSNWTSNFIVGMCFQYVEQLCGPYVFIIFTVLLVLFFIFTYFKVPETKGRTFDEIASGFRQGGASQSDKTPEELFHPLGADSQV

Compound	inhibition [1]	inhibition [2]	inhibition [3]
COc1ccc(CNC(=O)Nc2cccc(-c3csc(NC(=N)N)n3)c2)cc1	-2.22%	-0.98%	1.03%
CNC(=O)COc1cc(C)c(C2CCN(CCCCNC(=O)c3ccc(-c4ccc(C(F)(F)F)cc4)cc3)CC2)cc1C	2.41%	2.32%	1.85%
Fc1cccc(Nc2nc(NCc3ccc4ccsc4c3)nc(Nc3cccc(F)c3)n2)c1	19.2%	18%	10.6%
Oc1ccc(Cl)cc1-c1cc(C(F)(F)F)nc(-c2ccccc2)n1	7.04%	5.96%	8.28%
O=C(Nc1cccc(-c2ccc(-c3nc4cc(F)ccc4[nH]3)cc2)c1)c1ccncc1	4.46%	2.3%	2.96%
CC1CN(c2cnn(C/C=C/c3ccc(NC(=O)c4ccc(Cl)cc4)cc3)c(=O)c2Cl)CC(C)N1 (stereo not drawn)	-0.22%	-0.3%	-1.49%
Cc1ccc(Nc2nccc(NCC(O)c3cccc(C)c3)n2)cc1 (stereo not drawn)	5.47%	4.73%	3.22%
Cc1noc(C)c1-c1cccc(CNCc2ccc(-c3cccc(-c4nc5cc(C(F)(F)F)ccc5[nH]4)c3)cc2)c1	-0.48%	1.3%	1.67%
CC(C)COc1ccc(Cl)cc1Cc1ccc(-c2nc3cc(CCN(C)C)ccc3[nH]2)o1	2.44%	4.3%	3.29%
CCCCCCc1cc2cc(-c3csc(C=Cc4ccccc4)n3)c(=O)oc2cc1O	9.95%	10.6%	9.7%
COCC(C)n1c(SCC(=O)Nc2cc(C(F)(F)F)ccc2Cl)nc2ccccc2c1=O (stereo not drawn)	6.25%	4.88%	2.72%
O=C(/C=C/c1ccc(Cl)c(Cl)c1)NCCCCCCN1CCN(C(=O)Nc2ccc(Cl)c(Cl)c2)CC1	2.42%	2.46%	4.14%
COc1cc(-c2nc(-c3ccccc3)c(-c3ccccc3)[nH]2)ccc1OCCN(C)C	1.69%	1.4%	0.91%
NC1=NC2(CCCCC2)N(Cc2ccc(Cl)c(Cl)c2)C(N)=N1	-1.03%	-0.28%	-0.42%
O=C1C2C(c3ccc(Cl)c(Cl)c3)N3CC(OCc4ccccc4)CC3(C(=O)O)C2C(=O)N1c1ccc(Br)cc1 (stereo not drawn)	4.62%	4.75%	3.46%
CCN1CCN(c2ccc(Nc3ccnc4ccc(Br)cc34)cc2)CC1	1.43%	0.09%	-0.25%
Nc1ccnc2ccc(NC(=O)CCCCCc3ccccc3)cc12	1.43%	0.96%	1.99%
Cc1cccc2nc(-c3ccc(-c4cccc(CN5CCN(c6ccncc6)CC5)c4)s3)[nH]c12	4.03%	2.05%	0.33%
CCC(=O)N[C@@H]1CN[C@@H](C#Cc2cc3c(Nc4ccc(OCc5cccc(F)c5)c(Cl)c4)ncnc3s2)C1	2.02%	0.3%	1.72%
CCNc1cc(C(=O)NC(Cc2ccccc2)C(O)CNC(C)(C)CCCC(C)C)c(F)c(N2CCCS2(=O)=O)c1 (stereo not drawn)	-2.99%	-1.24%	1.59%
O=C(Nc1cccc(-c2nn3ncccc3c2-c2ccnc(Nc3ccccc3)n2)c1)c1c(F)cccc1F	3.26%	11%	2.04%
O=C(N/C=N/c1cc([N+](=O)[O-])c(-c2cccnc2)n1-c1ccc(O)cc1)c1ccccc1	-0.13%	-1.73%	-1.68%
N=C(NCc1ccc(O)cc1)Nc1nc(-c2ccc(OCCCn3ccnc3)cc2)cs1	1.63%	0.11%	-3.09%
O=S(=O)(c1cc2ccccc2s1)N(CCC(O)(C(F)(F)F)C(F)(F)F)Cc1cccc(O)c1	-0.29%	-1.09%	1.75%

Compound	inhibition [1]	inhibition [2]	inhibition [3]
CCCCCCCCCC(=O)NCC1CC(Br)=NO1 (stereo not drawn)	-2%	-0.61%	-1.46%
COc1cccc(C=NN=c2cc(C)[nH]c3ccccc23)c1	3.57%	3.07%	3.02%
O=C(/C=C/c1ccccc1Cl)Nc1ccc(Br)c(OCCN2CCN(CCN3CCOCC3)CC2)c1	1.48%	1.38%	0.88%
O=C(Nc1ccc(OC2CCN(Cc3ccco3)C2)c(Cl)c1)c1ccc2ncccc2c1 (stereo not drawn)	0.4%	-3.49%	0.71%
Cc1cc(O)c(-c2ccc(OCc3ccc(Cl)cc3)cc2)c(C)n1	0.84%	0.22%	-0.29%
O=C(Nc1ccc(OC2CCN(Cc3ccccc3)C2)c(Cl)c1)c1ccsc1 (stereo not drawn)	1.05%	2.26%	2.75%
CS(=O)(=O)N1CC2(CCN(CCC(NC(=O)NCc3ccc(Cl)c(Cl)c3)c3ccc(Cl)c(Cl)c3)CC2)c2ccccc21 (stereo not drawn)	0.66%	-2.55%	-1.75%
CNC(=O)CSc1nnc(-c2ccc(C)cc2)c(-c2ccc(C)cc2)n1	2.46%	2.74%	1.88%
CNC(=O)COc1ccc(Nc2nnc(-c3ccc(C)c(S(=O)(=O)NCC4CCCO4)c3)c3ccccc23)cc1 (stereo not drawn)	1.3%	0.12%	-0.43%
Cc1ccc(NC(=O)C(C)Sc2nnc(-c3ccccc3Br)[nH]2)cc1 (stereo not drawn)	-1.5%	-2.48%	-0.33%
CN(C)C(=O)c1ccc(CN(Cc2cccc(OC(C)(C)C)c2)Cc2ccc3c(c2)OCCO3)cc1	0.24%	-0.56%	1%
Cc1cccc2nc(-c3ccc(-c4cccc(CN5CCN(c6ccc(C#N)cn6)CC5)c4)s3)[nH]c12	0.91%	-1.69%	1.21%
OC1CCCN(Cc2ccc(-c3cccc(-c4nc5cc(F)ccc5[nH]4)c3)cc2)C1 (stereo not drawn)	7.7%	7.1%	5.69%
Nc1nc(N)c2c(ccc3c2ccn3C2C=CCCC2)n1 (stereo not drawn)	56.1%	71.8%	34.4%
CC(=O)Nc1cccc(C(=O)Nc2nc3ccc(-c4cc(=O)[nH]c(Nc5ccccc5Cl)n4)cc3[nH]2)c1	4.21%	2.23%	5.36%
O=C(Nc1ccc(-c2ccccc2)cc1)Nc1cccc(OCCN2CCCC2)c1	7.09%	4.18%	4%
O=c1c(Br)c(C(F)(F)F)[nH]c2ccc(Oc3ccccc3)cc12	2.41%	2.75%	2.63%
CNC(=O)NC1=NC(C)(C)N(OCCCOc2cc(Cl)c(Cl)cc2Cl)C(N)=N1	11.5%	11.8%	11.6%
Cc1ccc(C)c(-n2c(SCC(=O)Nc3ccc(C(N)=O)cc3)nnc2-c2cccc(Cl)c2)c1	11.3%	11.6%	10.4%
Cc1cccnc1Nc1nc(-c2ccccn2)cs1	93.5%	73.2%	90.1%
COc1ccc(Nc2nc(NC3CCN(Cc4ccccc4)CC3)cc(-c3ccncc3)n2)cc1	-0.03%	-0.17%	0.86%
Cc1ccccc1C1CCN(C2CCC(NC(=O)/C=C/c3cc(F)ccc3F)CC2)CC1 (stereo not drawn)	1.51%	2.73%	3.64%
CCN(CCCN1CCCCC1)c1cc(C)nc(Nc2ccc(Cl)cc2C)n1	1.07%	1.21%	1.9%
COc1cc(NCCCCCNc2cc(Cl)nc3ccccc23)nc2ccccc12	1.24%	2.23%	2.29%

Compound	inhibition [1]	inhibition [2]	inhibition [3]
CNCc1ccc(-c2ccc3ccnc(N)c3c2)cc1	2.47%	5.56%	3.23%
O=C(Nc1cc(Cl)cc(Cl)c1)Nc1ccccc1C(=O)NC1CCCCC1	-0.12%	-1.94%	0.23%
O=C(/C=C/c1ccc(F)cc1)NC1CCC(CCN2CCc3ccc(-n4cccn4)cc3CC2)CC1 (stereo not drawn)	11.7%	12.9%	7.81%
CCN(CC)CCN(Cc1ccc(-c2ccc(C(F)(F)F)cc2)cc1)C(=O)Cn1c(CCc2cccc(F)c2F)cc(=O)c(C)c1C	11.5%	8.35%	3.62%
COc1ccc2ncc(F)c(CCN3CC[C@H](NCc4cc5c(s4)CCCN5)[C@H](O)C3)c2n1	9.63%	15.1%	2.43%
CN1CCCN(c2ccnc3cc4c(cc23)N(C(=O)c2ccc(Cl)c(Cl)c2)CC4)CC1	0.8%	1.89%	1.54%
O=C(COc1ccccc1Cl)N1CCc2cc3nccc(N4CCN5CCC[C@H]5C4)c3cc21	6.5%	5.14%	6.01%
COc1ccc(CCNCCCCCCNCCc2ccc(Cl)c(Cl)c2)cc1OC	4.21%	3.9%	3.76%
Oc1ccc(CCNc2nc(N/N=C/C=C/c3ccc(Cl)cc3)nc(N3CCNCC3)n2)cc1	0.83%	1.74%	0.91%
Cc1cccc(CNc2nc(C)cc(N[C@@H](CC(C)C)C(=O)NCCOc3ccccc3)n2)c1	4.29%	5.38%	2.08%
CC(=O)c1ccc(-c2cccc3c(CC(=O)Nc4ccc5nccc(N6CCN(C)CC6)c5c4)cccc23)cc1	0.38%	1.03%	-1.81%
COc1ccc(-c2cc(C(=O)N[C@@H](CC3CCCCC3)C(=O)NC3CCCc4ccccc43)ccc2O)cc1 (stereo partly drawn)	0.11%	-0.02%	1.1%
CC[C@H](NC(=O)c1c(N)c(-c2sccc2Cl)nc2ccccc12)c1ccccc1	3.8%	0.64%	1.74%
CCOc1ccc(-c2nonc2NC(=O)c2ccc(OC)cc2)cc1OCC	-1.17%	4.75%	-0.16%
COc1ccc(NC(=O)NC2CCN(CCCOc3ccnc4cc(Cl)ccc34)C2)cc1OC (stereo not drawn)	-0.88%	-0.13%	-0.69%
O=C(NCCCCCN1CCC(c2c[nH]c3ccccc23)CC1)Nc1ccc(I)c(Cl)c1	7.04%	4.76%	5.92%
c1ccc2c(NCCOCCNc3c4ccccc4nc4ccccc34)c3ccccc3nc2c1	1.61%	2.67%	3.48%
COc1ccc(-c2ccc(NC(=O)c3cccc(F)c3)cc2)cc1CNC(C)C	0.72%	-0.6%	-2.2%
[O-][S+]1c2ccccc2Sc2ccccc21	2.27%	3.44%	1.95%
O=C(/C=C/c1ccc(C(F)(F)F)cc1)NCCCCCN1CCC(c2c[nH]c3ccccc23)CC1	-1.24%	-1.37%	0%
O=C(c1ccc(F)c(F)c1)N1CCOC(CCN2CCC(c3ccccc3)CC2)(c2ccc(Cl)c(Cl)c2)C1 (stereo not drawn)	4.15%	2.12%	3.63%
N#CCc1ccc(Nc2nccc(Nc3ccc(Oc4ccccc4)cc3)n2)cc1	13.8%	6.97%	1.09%
O=C(NC(CCCN1CCC2(CC1)OCc1ccccc12)c1ccc(Cl)c(Cl)c1)c1cc(C(F)(F)F)cc(C(F)(F)F)c1 (stereo not drawn)	1.7%	0.26%	-2.79%
